Data reported in the supplement of paper PMC11417369.
± gives the standard deviation of the averaged measurements. The full ranking holds about 25,000 sequences; the median of “ln(normalized median fluorescence intensity)” is about 10, and the highest 2% start at about 12. The entries come from a sample that favours the highest values as a whole.

test system: PfAP2-G AP2 domain (GST-tagged); experiment: gcPBM binding intensity (ln(normalized median fluorescence intensity)); higher = stronger DNA binding
In short: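 The binding buffer was 1× PBS containing 1% milk, 0.2 mg/ml BSA, 0.5% salmon testes DNA and 0.03% Triton X-100. In it, GST-tagged P. falciparum DNA-binding domains expressed in E. coli were applied for 1 h to an Agilent 4 × 180k array of primer-extended double-stranded 36-bp intergenic genomic probes plus negative controls. Binding intensity, read with Alexa488 anti-GST antibody and a 488 nm scan, is the highest Masliner-normalised natural-log median intensity across replicate spots of either probe orientation.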

| Sequence | gcPBM binding intensity (ln) |
| --- | --- |
| CATATTCCCCCCCACACACACACACGCATACATACC [CACACA_site7148] | 11.8 ± 0.6 |
| TTTTATTTTTTAGTAGTACACACTTTTTGTACCTTT [CACACA_site599] | 11.8 ± 1 |
| AAAACAAACATTACACGTACAAAACAAGTTATAGAC [XGTACX_site6320] | 11.4 ± 0.74 |
| TGTATAAATAAATGCGTACACACTAATAAAAAAAAA [CACACA_site858] | 11.6 ± 0.8 |
| TATTCCCCCCAACACACACACACACCGACATACCAC [CACACA_site8723] | 11.8 ± 1.1 |
| TTTTGTTACGGCAAGGAAGTTAAGCATAAATGAATG [GTGCAC_negctrl_site173] | 10.1 ± 0.16 |
| TTACATACATACAAGTGTACGCATATATTAATATTA [XGTACX_site4006] | 11.8 ± 1 |
| TATAAAATATAAATTTGTACATATAAAATATTTTAT [XGTACX_site7462] | 10.8 ± 0.53 |
| GTCGCCAAAAGGTGTACACATAATGCATTATCATAA [CACACA_site6112] | 11.7 ± 0.88 |
| TTCATTCAAATCCAAGCATGCTTTATTAAAAAATTA [TGCATGCA_site567] | 9.84 ± 0.26 |
| TATATCTGTAAATGCACACATATGTGGATATACTTA [CACACA_site5013] | 10.1 |
| ACCATACATACATACACACACACACGCATATTTATA [CACACA_site7386] | 10.4 ± 0.28 |
| AAAGAATTTGCATATACACACAAAAAAATATATACA [CACACA_site386] | 10.03 ± 0.035 |
| TATATTACTTTGTGTTGTACGGAAATATATATATAT [XGTACX_site4309] | 11.3 ± 0.94 |
| GAAAAAAATGAAATTAGTACTTATCTTAAATTTTTA [XGTACX_site1018] | 10.8 ± 0.47 |
| TATATTTATTTATTCTGTACTGAAGACAGTTATGTA [XGTACX_site8857] | 10.8 ± 0.58 |
| ATCTTATCATTTTAAAGTACATAATTAATTCTTTTT [XGTACX_site3999] | 11.2 ± 0.67 |
| AAAAATTCATTTTTATGTACGTACAAATTCTTCGTT [XGTACX_site2471] | 11.8 ± 0.87 |
| CTTTAAAACCGGTACTGTACACATAGTATTATTATC [XGTACX_site2602] | 11.6 ± 0.8 |
| ACATATGACTATAATACACACTTGTATTATTAATAT [CACACA_site6951] | 9.98 ± 0.13 |
| AACATATAAATGATATGTACACACATTTATATATAT [XGTACX_site7364] | 11.4 ± 0.53 |
| GTTACAGAGAATGTTGTGCACATATCAATAATATAT [GTGCAC_site9671] | 10.5 ± 0.28 |
| TATTTATAAATTTACACACACACATGTGAACATAAA [CACACA_site1909] | 10.2 ± 0.14 |
| AGTTTATATTATTAAAGTACATATATATATTCTTAA [XGTACX_site3164] | 11.1 ± 0.76 |
| ATACAATAAAGGTGTACACATATATGATGCAAGATG [CACACA_site5897] | 11.7 ± 0.93 |

| Sequence | gcPBM binding intensity (ln) |
| --- | --- |
| TATTTTGTTCTTTCCACACACAAATACATATATTGT [CACACA_site4071] | 10.3 ± 0.24 |
| AACTTTTAGAAGAACACACACATATAGATTATGACC [CACACA_site6256] | 10.2 ± 0.014 |
| GTATATATGTATATGTGTACACATATTCTTAACTCA [XGTACX_site309] | 11.6 ± 0.89 |
| ATATATATATATATATGTACATATGTTAATCTGCAT [XGTACX_site1068] | 11.2 ± 0.7 |
| ATTTTTTTTTTTATGTGTACATATATTTTTTTAATT [XGTACX_site7921] | 11.6 ± 0.97 |
| ATATGAAAGGTGTACACACGCACACCCAAAAAAATA [CACACA_site2911] | 11.7 ± 0.95 |
| ATATTTTTGTTCAGGAGTACAGTTCAAGATGAAAAT [XGTACX_site4178] | 11.6 ± 0.99 |
| AATATCTAAAATGTGTGTACATAATATTTTTAATAT [XGTACX_site3831] | 11.7 ± 1.1 |
| ATATATGACAAATGTAGTACAAATTATTGTATCATA [XGTACX_site3675] | 11.4 ± 0.76 |
| AAAAGAAATATTTATACACACACACTAACATATATA [CACACA_site8580] | 10.09 ± 0.035 |
| TGTTCCGAAGGTTGTACACACATAGAAATATACATA [CACACA_site3874] | 11.6 ± 0.74 |
| AGACATTAATGAAGGTGTACATATATTTGACAGAAT [XGTACX_site655] | 11.6 ± 1 |
| AAATATTATGTACGCACACACATTTTTGATATATAA [CACACA_site7755] | 11.5 ± 0.88 |
| TATATAAAAAGTAATTGTACATATATATATATATAT [XGTACX_site7953] | 10.9 ± 0.68 |
| ATTCATAAAAAGAGGTGTACATTAATATAATATATA [XGTACX_site8283] | 11.5 ± 0.95 |
| TAATATATTAATATATGTACGTATTTTTATTAATAT [XGTACX_site5346] | 11.6 ± 0.93 |
| ACAGATATACATAAAAAAAAAATAATTTTACATATA [CACACA_negctrl_site929] | 9.765 ± 0.049 |
| ATTTATGAAAAGTAAAGTACACACAGGAAAAAAAAA [XGTACX_site3564] | 11.4 ± 0.72 |
| TATGAGGAAACGTGGTGTACTTTTTTTTAATAAAAA [XGTACX_site1351] | 11.6 ± 0.93 |
| ATATGAAATATATGTAGTACACATAATTAAAAGTAG [XGTACX_site6490] | 11.7 ± 0.86 |
| TATAATAAAATATTTTGTACGTATATTTTAATATTT [XGTACX_site2582] | 11.2 ± 0.72 |
| ATATGTATTAAGTGTACACATATAATGTATTTTGTT [CACACA_site4177] | 11.6 ± 0.92 |
| TAAAAATAAAGAAAATGTACATAAATAATAATACAT [XGTACX_site2278] | 11.2 ± 0.69 |
| TTTTATACATAAATGTGTACGTATATATAATGAATT [XGTACX_site2762] | 11.7 ± 1 |
| ATTTTAGATGAAAAAGCACACAACATATATATATAT [CACACA_site2295] | 10.2 ± 0.43 |
